From PubChem BioAssay come the findings set out here.

The structures appear in SMILES notation. Where “and” joins values, the source holds several entries; their conditions need not be identical. Equal values may be shown once. Calls of active or inactive are those of the source.

Assay [1] in a line: small molecules captured by biotinylated probe aFSTL3 – biochemical, small-molecule microarray, fluorescence 635/667, stem cell growth factor project, primary screen (AID 1064).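 Further: measures binding of the biotinylated anti-FSTL3 antibody to printed compounds.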 Particulars: higher = more signal.
Assay [2] in a line: binders from COS7 lysate, DM2A8 probe, primary screen, torsin A project, cell lysate, small-molecule microarray, fluorescence 635/667 (AID 1065). Particulars: higher = more signal, COS7 lysate expressing mutant human TOR1A.
Assay [3] in a line: small molecules captured by biotinylated probe aFGF2 – biochemical, small-molecule microarray, fluorescence 635/667, stem cell growth factor project, primary screen (AID 1067).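 Further: measures binding of biotinylated aFGF2 protein to printed compounds on slides; z-score merges feature fluorescence and signal-to-noise across triplicate slides.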 Conditions: higher = more signal.
Assay [4] is described as follows: small molecules captured by biotinylated probe aFGF10 – biochemical, small-molecule microarray, fluorescence 635/667, stem cell growth factor project, primary screen (AID 1071).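 Further: score merges 667 nm spot intensity and signal to noise from triplicate slides.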 Particulars: higher = more signal.
Assay [5] has as its target Neurogenic locus notch homolog protein 2 (Homo sapiens) (UniProt Q04721). Description: small molecules binding Notch2 protein – biochemical, small-molecule microarray, 635 nm fluorescence, stem cell growth factors, primary screen (AID 1073). Conditions: higher = more signal.
Assay [6] deals with Pro-neuregulin-1, membrane-bound isoform (Homo sapiens) (UniProt Q02297). Description: small molecules binding neuregulin-1 protein – biochemical, small-molecule microarray, fluorescence 635/667, psychiatric disease protein project, primary screen (AID 1075).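 Further: score combines 667 nm spot fluorescence with signal to noise.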 Particulars: NRG1 binding, 635 nm fluorescence, higher = more signal.
Sequence of Pro-neuregulin-1, membrane-bound isoform (Homo sapiens) (Q02297 whole entry, looked up, the tested form may be a part, canonical isoform): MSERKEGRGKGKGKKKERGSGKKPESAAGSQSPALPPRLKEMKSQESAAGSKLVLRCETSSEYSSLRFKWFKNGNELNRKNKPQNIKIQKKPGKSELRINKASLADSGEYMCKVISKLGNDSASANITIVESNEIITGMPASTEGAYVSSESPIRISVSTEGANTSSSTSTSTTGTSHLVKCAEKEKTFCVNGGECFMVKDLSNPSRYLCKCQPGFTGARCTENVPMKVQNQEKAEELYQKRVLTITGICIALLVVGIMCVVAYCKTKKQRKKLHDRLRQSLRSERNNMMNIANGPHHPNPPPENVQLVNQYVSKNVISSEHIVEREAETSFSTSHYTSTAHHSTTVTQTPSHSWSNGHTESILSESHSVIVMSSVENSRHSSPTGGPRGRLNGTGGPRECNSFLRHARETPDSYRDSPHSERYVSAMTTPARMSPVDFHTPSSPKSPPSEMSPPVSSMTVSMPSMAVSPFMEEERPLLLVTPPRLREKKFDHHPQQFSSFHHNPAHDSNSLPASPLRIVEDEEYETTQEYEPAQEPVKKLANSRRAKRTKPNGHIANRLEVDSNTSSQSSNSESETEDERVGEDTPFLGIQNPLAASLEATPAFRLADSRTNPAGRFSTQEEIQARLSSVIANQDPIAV
Assay [7] deals with Neuregulin-1 EGF-like domain. Description: small molecules binding NRG1 EGF domain – biochemical, small-molecule microarray, 635 nm fluorescence, primary screen (AID 1081).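 Further: binding of the protein to compounds printed on small-molecule microarray slides.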 Particulars: higher = more signal.
Assay [8] can be described thus: FRG1 expression reporter modulators in myotubes – cell-based, C2C12 myotubes, firefly/Renilla luciferase, luminescence, FRG1 inhibition for FSHD, primary screen (AID 1084). Particulars: FRG1 promoter luciferase, higher = more signal, called active from +8 up or from −8 down.
Assay [9] is described as follows: small molecules captured by biotinylated probe aFST – biochemical, small-molecule microarray, fluorescence 635/667, stem cell growth factor project, primary screen (AID 1086).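 Further: score merges 667 nm fluorescence with signal-to-noise of each printed compound spot.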 Conditions: higher = more signal.
Assay [10] in a line: binders of probe aHhip on microarray, primary screen, stem cell growth factor project, biochemical, small-molecule microarray, fluorescence 635/667 (AID 1087).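 Further: score merges spot fluorescence at 667nm with spot signal to noise ratio.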 Particulars: higher = more signal.
The subject of assay [11] is PRMT1 (protein arginine N-methyltransferase 1). Description: small molecules binding arginine methyltransferase PRMT1 – biochemical, small-molecule microarray, 635 nm fluorescence, primary screen (AID 1088).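 Further: binding of Prmt1 protein to compounds spotted on small-molecule microarray slides.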 Conditions: higher = more signal.
Assay [12] in a line: growth effects on S. cerevisiae YJM789 – YJM789 clinical isolate, OD600, 24 h, basal, primary screen (AID 1089).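 Further: growth of clinical yeast isolate S. cerevisiae YJM 789 seeded 1000 cells per well; test concentration not given here.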 Particulars: higher = more signal, called active from +8 up or from −8 down.
A short description of assay [13]: S. pombe growth modifiers, basal conditions – strain 972, OD600, 24 h, no modulator, primary screen (AID 1090).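 Further: basal condition with compound alone and no growth modifier present; test concentration not given here.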 Particulars: S. pombe 972 growth, higher = more signal, called active from +8 up or from −8 down.
Assay [14] is described as follows: budding yeast growth modifiers under rapamycin – strain BY4716, OD600, 96 h, primary screen (AID 1091). Further: test concentration not given here. Conditions: S. cerevisiae BY4716 + rapamycin, higher = more signal, called active from +8 up or from −8 down.
Assay [15] addresses Torsin-1A-interacting protein 2 (Homo sapiens) (UniProt Q8NFQ8). Kind of assay: small molecules binding lysate-expressed LULL1 – cell lysate, human LULL1 lysate, 635/667 nm fluorescence, primary screen (AID 1092).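 Further: probe is lysate of COS7 cells overexpressing human LULL1; score merges per-feature 667 nm fluorescence with signal-to-noise.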 Conditions: small-molecule microarray, hLULL1 lysate binding, 635 nm fluorescence; higher = more signal.
Assay [16] in a line: optical density change of DRC41 E. coli – strain DRC41, OD650, 24 h, E. coli filamentation project, primary screen (AID 1093).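 Further: MC1000 strain lacking acrAB efflux and sulA so SOS filamentation is blocked; test concentration not given here.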 Particulars: E. coli DRC41 growth, higher = more signal, called active from +8 up or from −8 down.
Assay [17] is described as follows: probe aLefty2 binding to arrayed compounds – biochemical, biotinylated probe, 635/667 nm fluorescence, primary screen (AID 1094).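 Further: score merges spot fluorescence near 667 nm with spot signal-to-noise ratio.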 Conditions: small-molecule microarray, higher = more signal.
Assay [18] concerns Noggin (protein binding on small-molecule microarray). Description: small molecules binding Noggin protein – biochemical, 635/667 nm fluorescence, primary screen (AID 1095).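 Further: score merges 667 nm feature fluorescence with signal to noise over triplicate slides.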 Particulars: 635 nm fluorescence, higher = more signal.
For assay [19], the target named is Neurogenic locus notch homolog protein 3 (Homo sapiens) (UniProt Q9UM47). Description: small molecules binding NOTCH3 protein – biochemical, 635/667 nm fluorescence, primary screen (AID 1096). Conditions: small-molecule microarray, 635 nm fluorescence, higher = more signal.
Assay [20] in a line: probe aEGFR binding to arrayed compounds – biochemical, biotinylated probe, 635/667 nm fluorescence, primary screen (AID 1097).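 Further: probe is a biotinylated anti-EGFR antibody binding compounds printed on slides; score combines fluorescence near 667 nm and signal to noise of each spot.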 Particulars: small-molecule microarray, higher = more signal.

Sequence of Neurogenic locus notch homolog protein 2 (Homo sapiens) (Q04721 whole entry, looked up, canonical isoform): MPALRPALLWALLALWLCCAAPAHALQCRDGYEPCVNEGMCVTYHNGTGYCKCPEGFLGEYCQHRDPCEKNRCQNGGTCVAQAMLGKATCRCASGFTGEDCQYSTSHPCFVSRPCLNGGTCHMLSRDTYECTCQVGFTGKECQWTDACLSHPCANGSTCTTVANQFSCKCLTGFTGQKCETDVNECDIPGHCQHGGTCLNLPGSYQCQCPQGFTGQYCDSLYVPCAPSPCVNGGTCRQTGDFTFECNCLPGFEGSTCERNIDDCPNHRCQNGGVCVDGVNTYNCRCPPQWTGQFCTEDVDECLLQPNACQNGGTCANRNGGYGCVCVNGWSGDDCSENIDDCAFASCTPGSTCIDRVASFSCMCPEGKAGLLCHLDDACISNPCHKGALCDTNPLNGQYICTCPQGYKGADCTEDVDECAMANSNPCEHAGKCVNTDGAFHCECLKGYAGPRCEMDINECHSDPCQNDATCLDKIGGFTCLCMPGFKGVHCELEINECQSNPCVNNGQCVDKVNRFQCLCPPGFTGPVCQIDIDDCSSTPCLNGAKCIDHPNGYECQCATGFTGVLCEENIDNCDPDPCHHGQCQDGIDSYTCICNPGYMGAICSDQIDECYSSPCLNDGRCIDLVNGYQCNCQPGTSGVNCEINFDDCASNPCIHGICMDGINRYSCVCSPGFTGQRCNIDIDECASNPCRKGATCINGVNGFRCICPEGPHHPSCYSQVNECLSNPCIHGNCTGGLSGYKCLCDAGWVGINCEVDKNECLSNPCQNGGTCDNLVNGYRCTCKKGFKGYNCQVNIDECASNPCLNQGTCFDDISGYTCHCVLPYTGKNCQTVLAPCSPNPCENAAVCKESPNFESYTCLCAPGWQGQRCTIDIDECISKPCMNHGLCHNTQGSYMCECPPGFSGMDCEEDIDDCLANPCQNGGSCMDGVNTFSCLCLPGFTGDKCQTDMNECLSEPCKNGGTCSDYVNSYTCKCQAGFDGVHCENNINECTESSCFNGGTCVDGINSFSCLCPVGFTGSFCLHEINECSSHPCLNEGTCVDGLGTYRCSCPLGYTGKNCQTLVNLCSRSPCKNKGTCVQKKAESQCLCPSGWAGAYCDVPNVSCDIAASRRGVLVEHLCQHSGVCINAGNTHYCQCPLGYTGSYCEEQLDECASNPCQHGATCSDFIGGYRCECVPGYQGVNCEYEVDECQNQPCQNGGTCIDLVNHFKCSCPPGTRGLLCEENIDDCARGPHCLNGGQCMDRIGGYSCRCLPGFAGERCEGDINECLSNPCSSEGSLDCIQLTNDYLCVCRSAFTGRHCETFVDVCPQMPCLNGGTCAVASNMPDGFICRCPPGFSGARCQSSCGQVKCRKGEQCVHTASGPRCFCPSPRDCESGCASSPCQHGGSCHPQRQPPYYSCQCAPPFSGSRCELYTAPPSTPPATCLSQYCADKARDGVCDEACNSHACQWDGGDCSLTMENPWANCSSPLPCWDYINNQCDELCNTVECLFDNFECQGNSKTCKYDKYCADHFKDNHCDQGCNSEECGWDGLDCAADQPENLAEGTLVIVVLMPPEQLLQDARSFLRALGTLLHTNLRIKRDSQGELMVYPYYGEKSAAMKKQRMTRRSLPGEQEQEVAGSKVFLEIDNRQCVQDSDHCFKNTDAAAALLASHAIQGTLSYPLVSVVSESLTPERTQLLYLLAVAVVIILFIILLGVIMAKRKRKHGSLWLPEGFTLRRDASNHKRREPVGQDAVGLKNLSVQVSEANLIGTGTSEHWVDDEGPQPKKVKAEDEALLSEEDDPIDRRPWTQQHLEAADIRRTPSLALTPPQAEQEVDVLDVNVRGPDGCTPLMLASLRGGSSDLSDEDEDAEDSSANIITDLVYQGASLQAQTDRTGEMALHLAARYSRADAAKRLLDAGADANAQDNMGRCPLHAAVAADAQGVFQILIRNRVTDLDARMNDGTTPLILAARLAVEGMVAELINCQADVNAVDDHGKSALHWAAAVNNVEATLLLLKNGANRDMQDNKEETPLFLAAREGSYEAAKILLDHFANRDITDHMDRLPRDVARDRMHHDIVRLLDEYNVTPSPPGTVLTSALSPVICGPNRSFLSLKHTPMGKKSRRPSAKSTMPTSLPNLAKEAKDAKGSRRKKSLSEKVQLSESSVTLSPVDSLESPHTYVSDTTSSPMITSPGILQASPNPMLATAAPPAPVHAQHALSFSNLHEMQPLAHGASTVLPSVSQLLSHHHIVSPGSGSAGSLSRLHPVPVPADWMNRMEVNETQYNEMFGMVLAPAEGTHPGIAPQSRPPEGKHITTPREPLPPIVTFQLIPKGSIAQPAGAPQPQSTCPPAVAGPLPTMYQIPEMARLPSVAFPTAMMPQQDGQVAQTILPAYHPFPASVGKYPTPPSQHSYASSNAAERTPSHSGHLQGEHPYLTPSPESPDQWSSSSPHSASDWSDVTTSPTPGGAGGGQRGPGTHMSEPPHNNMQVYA
Sequence of Torsin-1A-interacting protein 2 (Homo sapiens) (Q8NFQ8 whole entry, looked up): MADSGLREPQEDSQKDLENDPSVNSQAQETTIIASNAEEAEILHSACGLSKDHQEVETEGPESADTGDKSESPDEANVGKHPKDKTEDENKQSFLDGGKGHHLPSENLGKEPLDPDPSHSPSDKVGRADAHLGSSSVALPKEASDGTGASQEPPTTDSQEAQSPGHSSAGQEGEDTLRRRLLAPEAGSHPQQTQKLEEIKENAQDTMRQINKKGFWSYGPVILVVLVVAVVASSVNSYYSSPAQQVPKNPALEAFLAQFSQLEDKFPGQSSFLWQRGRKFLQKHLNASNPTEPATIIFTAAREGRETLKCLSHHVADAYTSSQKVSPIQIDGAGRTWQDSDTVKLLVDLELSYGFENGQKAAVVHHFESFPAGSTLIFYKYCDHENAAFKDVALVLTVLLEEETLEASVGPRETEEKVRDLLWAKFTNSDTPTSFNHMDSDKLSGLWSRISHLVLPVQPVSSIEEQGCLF

Turning to `C[N+](C)(C)CCCCNC(=O)[C@H]1C[C@H]2C(=O)N[C@@H](CCCC[N+](C)(C)C)C(=O)N2[C@H]1c1cccc(OCCO)c1`, the composite z-score was -0.0665 and -0.363 in assay [1]; -0.422 and 1.12 in assay [2]; -0.0744 and -0.149 in assay [3]; 1.24 and 0.967 in assay [4]; -0.0613 and 0.622 in assay [5]; 1.24 and 0.211 in [6]. Besides, the composite z-score in assay [7] was 0.973 and 1.38; in assay [9] it was 0.613 and 0.743; in assay [10], 0.142 and -0.41; in [11], 1.04 and 1.57; in assay [15] it was 2.58 and 1.78; in assay [17] it was -0.121 and -0.0153. Also, the composite z-score was 1.89 and 1.75 in assay [18]; 0.914 and 1.1 in assay [19]; 0.0614 and 0.22 in assay [20]. For the same compound, the z-score in [8] was -0.194 (inactive) and -0.269 (inactive); in assay [12] it was -0.604 (inactive) and -0.504 (inactive); in assay [13], -0.0107 (inactive) and -0.805 (inactive); in assay [14], -1.88 (inactive) and -1.81 (inactive); in assay [16], -0.351 (inactive) and -0.201 (inactive).
For the compound `C=CCN1C(=O)[C@]2(O[C@H](CCn3cc(CCO)nn3)[C@@H]([Si](C)(C)c3ccc(OC)cc3)[C@@H]2C)c2cc(N3C(=O)c4cccc5cccc3c45)ccc21`, the composite z-score in assay [1] is -0.298 and -0.359; in assay [2], 1.1 and -0.4; in [3] it was -0.0069 and -0.0563; in [4] it was 0.678 and 0.735; in assay [5] it was 0.285 and 0.226; in assay [6], 1.19 and 0.465. Moreover, the composite z-score in [7] was 1.03; in assay [9] it was 0.115 and -0.305; in [10], -0.0618 and 0.157; in assay [11], 1.27 and 1.46; in assay [15] it was 1.73 and 1.57; in assay [17] it was -0.166 and -0.177. In addition, the composite z-score is 0.708 and 0.778 in assay [18]; 0.644 and 0.979 in assay [19]; -0.0828 and -0.238 in assay [20]. For the same compound, the z-score in assay [8] is -2.77 (inactive) and -2.7 (inactive); in assay [12], 1.25 (inactive) and 0.648 (inactive); in assay [13], 1.82 (inactive) and 1.64 (inactive); in [14], 36.8 (active) and 36.6 (active); in assay [16] it was 1.43 (inactive) and 0.793 (inactive).
In the case of `Cc1ccc(S(=O)(=O)OC[C@@H]2CN3[C@@H](CC[C@@H](C)[C@@H]3c3ccc(Br)cc3)C(=O)O2)cc1`, the composite z-score in assay [1] was -0.14 and -0.482; in [2], 0.299 and 0.063; in assay [3] it was -0.0502 and 0.0062; in assay [4], 0.251 and 0.369; in [5], 0.246 and 0.663; in [6] it was 0.311 and 0.0379. In addition, the composite z-score in [7] was 0.168 and 1.07; in assay [9], 0.447 and 0.166; in [10], 0.21 and 0.268; in assay [11], 0.353 and 1.4; in assay [15], 0.454 and 0.845; in [17], -0.0389 and -0.205. Moreover, the composite z-score in assay [18] was 0.0884 and 0.47; in assay [19] it was -0.0776 and 0.686; in assay [20], 0.0519 and -0.0671. In addition, the z-score in assay [8] was 0.472 (inactive) and -0.0959 (inactive); in [12] it was -0.464 (inactive) and 0.544 (inactive); in assay [13], -0.252 (inactive) and 0.102 (inactive); in assay [14], -0.182 (inactive) and 0.777 (inactive); in assay [16] it was 0.199 (inactive) and -0.206 (inactive).
Consider `CCOC(=O)C[C@H]1[C@H](OC(=O)c2ccccc2-c2ccccc2)[C@@H](NC(=O)c2ccccc2)c2cc(OCCCO)ccc2N1C(=O)c1ccc2ccccc2n1`, for which the composite z-score in assay [1] is -0.0767 and -0.127; in assay [2], 0.455 and 0.0871; in [3] it was 0.0047 and -0.094; in assay [4], 0.507 and 0.191; in assay [5], 0.708 and 0.964; in [6] it was -0.106 and 0.749. The composite z-score in [7] is 0.738 and 0.565; in assay [9] it was 0.214 and 0.306; in assay [10], 0.347 and -0.0994; in assay [11], -0.0222 and 1.19; in assay [15], 0.549 and 1.01; in assay [17], -0.0437 and 0.0212. Also, the composite z-score was 0.357 and 0.843 in [18]; 0.481 and 0.737 in [19]; 0.0323 and -0.0815 in assay [20]. The z-score in assay [8] is -0.129 (inactive) and -0.113 (inactive); in [12] it was -0.0469 (inactive) and -0.78 (inactive); in assay [13], -0.19 (inactive) and 0.209 (inactive); in [14], -0.0952 (inactive) and 0.0526 (inactive); in assay [16], 1.02 (inactive) and -0.728 (inactive).
